Experimental data: PubChem BioAssay (NCI)
This is part of a sample that, as a whole, favours compounds with a hit. Of some 79,000 tested, about 15% had one in any assay. Active and inactive are the calls of the source. Rule as the data show it: active = growth inhibition above about 70%; inactive = the rest.

assay: NCI Yeast Anticancer Drug Screen. Data for the rad50 strain (AID 155);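 also: 0% = growth of vehicle-only cultures of the same strain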; conditions: S. cerevisiae rad50 strain growth inhibition; at 5.0 µM (retest, dose inferred, filed as 0.5); active compounds read high
Procedure, shortened: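 Growth of the mutant yeast was measured after compound exposure and referenced to vehicle-treated cultures.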

| SMILES | growth inhibition |
| --- | --- |
| Oc1cc(Br)cc2cccnc12 | 99% (active) |
| COC(=O)Cc1cn[nH]c1C(=O)OC | -147% (inactive) |
| O=C1CCCCCCC2=C1C(Sc1ccccc1)CC2 (configuration not stated) | -27% (inactive) |
| CC/C(=C1\C=CC(=O)S1)C(CC)c1ccc(OC(C)=O)cc1 (configuration not stated) | -14% (inactive) |
| COc1ccc(C2=C(Cl)C(=O)N(c3ccc(C)cc3)C(=O)C2(Cl)Cl)cc1 | 14% (inactive) |
| CN(C)C1C[C@@H](O[Si](C)(C)C(C)(C)C)C=C1S(=O)(=O)c1ccccc1 (some centres not stated) | -16% (inactive) |
| NC(=O)C(=O)N/N=C/c1ccc([N+](=O)[O-])o1 | 14% (inactive) |
| O=C(O)C1CCC(CC2CC3CCC2C3)CC1 (configuration not stated) | -146% (inactive) |
| CCCCCCCCCCCCOCC[N+](CCO)(CCO)Cc1ccccc1 | 99% (active) |
| Cc1cc(C)cc([C@H](C)N=Cc2cc(Br)ccc2O)c1 | 11% (inactive) |
| C=CC1(c2ccc(OC)cc2)OCCCO1 | -11% (inactive) |
| CC(C)CCOC(=O)c1ccc(O)cc1.[Zn+2] | 5% (inactive) |
| C/C=C/C=C\C1OC(O)([C@H](CC)C(=O)NC/C=C/C=C(\C)[C@H](OC)C(C)C2OC(\C=C/C=C/C=C(\C)C(=O)c3c(O)ccn(C)c3=O)[C@H](O)[C@@H]2O)C(O)C(O)C1(C)C (some centres not stated) | -23% (inactive) |
| O=c1cccccc1[O-].O=c1cccccc1[O-].O=c1cccccc1[O-].[Dy+3] | 19% (inactive) |
| CCCC(=O)Oc1ccc(-c2ccc(Br)cc2)cc1 | 4% (inactive) |
| Oc1c(Cl)c(Cl)c(O)c2c1CCCC2 | 46% (inactive) |
| Clc1nc(Cl)nc(N2CCCc3ccccc32)n1 | -24% (inactive) |
| CC[C@H]1CN2CCc3cc(OC)c(OC)cc3[C@@H]2C[C@@H]1C[C@H]1NCCc2cc(OC)c(OC)cc21 | 0% (inactive) |
| S=C(NCCc1ccccc1)N/N=C/c1ccc(Cl)cc1 | 52% (inactive) |
| O=C(O)Cc1ccc2c(c1O)C(=O)c1ccccc1C2=O | 1% (inactive) |
| CC1CCN(C(=S)NNC(C)c2cc3ccccc3cn2)CC1 (configuration not stated) | 45% (inactive) |
| Cc1c[nH]c(C(=O)O)c1-c1ccc2c(-c3ccccc3)nc3ccccc3n12 | 14% (inactive) |

same assay, conditions: S. cerevisiae rad50 strain growth inhibition; at 50.0 µM (retest, dose inferred, filed as 5.0); active compounds read high

| SMILES | growth inhibition |
| --- | --- |
| CC(CN(C)C)C(=O)/C=C/c1c(Cl)cccc1Cl (configuration not stated) | 88% (active) |
| COc1ccc(C(=O)c2cc(Br)ccc2O)cc1 | 4% (inactive) |
| COc1cccc(OC)c1C(=O)/C=C/c1ccccc1 | 62% (inactive) |
| S=C(Nc1ccc(Cl)c(Cl)c1)SC1CCCCC1 | 96% (active) |
| Cc1sc(N=Nc2c(O)[nH]c3ccccc23)nc1-c1ccccc1 | 31% (inactive) |
| O=C(NC(c1ccccc1)N1CCOCC1)c1ccccc1 (configuration not stated) | -1% (inactive) |
| Cc1nc2ccc3c(ccc4nc(C)c(N=Nc5ccc(C(=N)N)cc5)c(O)c43)c2c(O)c1N=Nc1ccc(C(=N)N)cc1 | 89% (active) |
| CN(C)CCNC(=O)C(c1ccccc1)c1ccccc1 | 13% (inactive) |
| CCOc1ccc(C(=O)CCN2CCOCC2)cc1 | 40% (inactive) |
| O=S(Nc1ccccc1Br)c1ccccc1 (configuration not stated) | 10% (inactive) |
| CSC(=S)N/N=C(\C)c1ccc[nH]1 | 96% (active) |
| Cc1ccc(Cl)cc1NN | 95% (active) |
| C[C@]12CC[C@H](O)C[C@@H]1CC[C@@H]1[C@@H]2CC[C@]2(C)[C@@H](c3cc(C(F)(F)F)n[nH]3)CC[C@@H]12 | 94% (active) |
| CCCOC(=O)C(S)C(S)C(=O)OCCC (configuration not stated) | 50% (inactive) |
| CCC(C)(C)c1cc(Br)c(NS(=O)(=O)c2ccc(NC(C)=O)cc2)c(Br)c1 | 80% (active) |
| Cn1c2c(c3nc(N)nc(N)c3c1=O)CCc1ccccc1-2 | 21% (inactive) |
| Cc1ccc(C(O)CCN2CCOCC2)c(C)c1 (configuration not stated) | 69% (inactive) |
| COC(=O)CCCC(=O)NC1=C(Nc2ccccc2)C(=O)c2ccccc2C1=O | 72% (active) |
| Oc1cc(Br)cc2cccnc12 | 99% (active) |
| COC(=O)Cc1cn[nH]c1C(=O)OC | 8% (inactive) |

| SMILES | growth inhibition |
| --- | --- |
| O=C1CCCCCCC2=C1C(Sc1ccccc1)CC2 (configuration not stated) | 34% (inactive) |
| CC/C(=C1\C=CC(=O)S1)C(CC)c1ccc(OC(C)=O)cc1 (configuration not stated) | 99% (active) |
| COc1ccc(C2=C(Cl)C(=O)N(c3ccc(C)cc3)C(=O)C2(Cl)Cl)cc1 | 59% (inactive) |
| CN(C)C1C[C@@H](O[Si](C)(C)C(C)(C)C)C=C1S(=O)(=O)c1ccccc1 (some centres not stated) | 100% (active) |
| NC(=O)C(=O)N/N=C/c1ccc([N+](=O)[O-])o1 | 49% (inactive) |
| O=C(O)C1CCC(CC2CC3CCC2C3)CC1 (configuration not stated) | 79% (active) |
| CCCCCCCCCCCCOCC[N+](CCO)(CCO)Cc1ccccc1 | 99% (active) |
| Cc1cc(C)cc([C@H](C)N=Cc2cc(Br)ccc2O)c1 | 95% (active) |
| C=CC1(c2ccc(OC)cc2)OCCCO1 | 99% (active) |
| CC(C)CCOC(=O)c1ccc(O)cc1.[Zn+2] | 36% (inactive) |
| C/C=C/C=C\C1OC(O)([C@H](CC)C(=O)NC/C=C/C=C(\C)[C@H](OC)C(C)C2OC(\C=C/C=C/C=C(\C)C(=O)c3c(O)ccn(C)c3=O)[C@H](O)[C@@H]2O)C(O)C(O)C1(C)C (some centres not stated) | -46% (inactive) |
| O=c1cccccc1[O-].O=c1cccccc1[O-].O=c1cccccc1[O-].[Dy+3] | 19% (inactive) |
| CCCC(=O)Oc1ccc(-c2ccc(Br)cc2)cc1 | 93% (active) |
| Oc1c(Cl)c(Cl)c(O)c2c1CCCC2 | 98% (active) |
| Clc1nc(Cl)nc(N2CCCc3ccccc32)n1 | 78% (active) |
| CC[C@H]1CN2CCc3cc(OC)c(OC)cc3[C@@H]2C[C@@H]1C[C@H]1NCCc2cc(OC)c(OC)cc21 | 12% (inactive) |
| S=C(NCCc1ccccc1)N/N=C/c1ccc(Cl)cc1 | 57% (inactive) |
| O=C(O)Cc1ccc2c(c1O)C(=O)c1ccccc1C2=O | 20% (inactive) |
| CC1CCN(C(=S)NNC(C)c2cc3ccccc3cn2)CC1 (configuration not stated) | 97% (active) |
| Cc1c[nH]c(C(=O)O)c1-c1ccc2c(-c3ccccc3)nc3ccccc3n12 | 96% (active) |
